Assay outcomes from PubChem BioAssay.
Shown is part of a subset that was picked to be rich in hits.
CHX counter = affects cycloheximide protein synthesis inhibition readout, counter-screen | cell reporter, cycloheximide protein synthesis inhibition counterscreen | AID 2314 | max response, % | 300,000 tested, 12% active; in the data active = max response mostly above about 13%, no sharp cut-off; inactive = mostly below about 14%; also: read at 38.3 µM for the half of the compounds with a filed dose; 0% is about no effect
FBPA Giardia inh = blocks Giardia fructose-bisphosphate aldolase activity. A8B2U2. purified Giardia FBPA. Potency, µM (doses to about 59.6 µM), without a hit: at the highest dose activity, negative = inhibition, hits mostly inhibitors. 290,000 tested, 0.71% active. AID 2451; also: potency is read from the fitted curve at half-maximal effect; % is scaled to controls: 0 for no effect and ±100 for the full control effect; nearly all actives have a fitted effect of over 55% in size
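Giardia FBPA (40 nM reagent) was preincubated 10 min at RT with compound (up to 57.5 uM final), then substrate plus GAPDH/TPI/NAD/arsenate coupling system with diaphorase/resazurin was added; resorufin fluorescence (525/598 nm) was read after 20 min.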
Shiga toxin inh = inhibitors of Shiga toxin in Vero cells; Vero cells, Shiga toxin protein synthesis inhibition reporter; inhibition, % at 38.7 µM; 290,000 tested, 9.2% active; in the data active = inhibition mostly above about 28%, no sharp cut-off; inactive = mostly below about 43%; also: 0% is about no effect
RE007 growth inh = less growth of the S. pombe RE007 Vpr strain. S. pombe RE007 Vpr strain, BacTiter-Glo ATP luminescence, 24 h. Potency, µM (doses to about 92.2 µM), for inactives: at the highest dose activity change, negative = less growth, hits mostly inhibitors. 360,000 tested, 0.21% active. AID 651644; active = well fitted falling curve with a large enough effect; inconclusive = small, poorly fitted or top-dose-only effect; inactive = no such curve, though single readings can be large or run the other way; also: potency is read from the fitted curve at half-maximal effect; % is scaled to controls: 0 for no effect and ±100 for the full control effect; nearly all actives have a fitted effect of over 50% in size
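Fission yeast RE007 carrying one integrated HIV-1 vpr copy, seeded at OD 0.01 in PMG+AL medium with 23 nL pinned compound. Grown 24 h at 30 degrees; viability read by BacTiter-Glo luminescence after 5 min.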
LmPK inhibitor = inhibitors of Leishmania mexicana pyruvate kinase. Potency, µM (top dose mostly 57.5 µM), without a hit: at the top dose activity change, negative = inhibition, most hits filed as inhibitors. AID 1721. 290,000 tested, 0.37% active. purified LmPK, Kinase-Glo ATP luminescence, 1 h. Q27686; also: potency is read from the fitted curve at half-maximal effect; % is scaled to controls: 0 for no effect and ±100 for the full control effect
Target sequence (Q27686 whole entry, looked up): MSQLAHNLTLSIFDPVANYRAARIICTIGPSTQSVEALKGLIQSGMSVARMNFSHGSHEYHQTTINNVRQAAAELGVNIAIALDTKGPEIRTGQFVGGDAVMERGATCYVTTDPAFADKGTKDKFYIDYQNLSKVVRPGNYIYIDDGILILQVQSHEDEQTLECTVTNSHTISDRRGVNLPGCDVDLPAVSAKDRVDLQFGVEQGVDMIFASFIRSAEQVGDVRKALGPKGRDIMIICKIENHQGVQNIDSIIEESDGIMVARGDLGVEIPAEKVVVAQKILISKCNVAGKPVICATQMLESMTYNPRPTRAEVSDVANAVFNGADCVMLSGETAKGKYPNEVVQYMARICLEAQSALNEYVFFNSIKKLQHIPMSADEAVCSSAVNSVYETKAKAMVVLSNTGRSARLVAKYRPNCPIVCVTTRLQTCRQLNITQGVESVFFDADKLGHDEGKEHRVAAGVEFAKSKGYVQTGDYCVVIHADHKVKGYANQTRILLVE
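qHTS format; LmPK 0.1 nM; substrates PEP 0.5 mM and ADP 0.1 mM. One-hour room-temperature incubation, then coupled luciferase luminescence; 0.5 nM enzyme wells mark activation.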
Tb PYK inh = blocks Trypanosoma brucei pyruvate kinase | Q57TT1 | TbPYK enzyme, Kinase-Glo Plus ATP luminescence, 45 min | Potency, µM (series often up to 76.8 µM), inactives show top-dose activity, negative = inhibition, most hits filed as inhibitors | 410,000 tested, 0.12% active | AID 624173; also: potency is read from the fitted curve at half-maximal effect; % is scaled to controls: 0 for no effect and ±100 for the full control effect; nearly all actives have a fitted effect of over 50% in size
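Luminescent Kinase-Glo Plus end-point after 45 min room-temperature reaction of T. brucei pyruvate kinase started with 130 uM ADP (final). Buffer TEA 50 mM pH 7.2 with KCl, MgCl2, BSA, Tween-20; titration-based qHTS with fitted concentration-effect curves.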
* marks the source's active call; other numbers are inactive results; ? = inconclusive; . = no result given; + = active, no number; [ ] = dose if it differs, or a comment. Unless noted, calls follow the shape of the dose curve; as a rule, active = well fitted curve in the direction sought with a large enough effect; inconclusive = small, poorly fitted or top-dose-only effect, or another doubt; inactive = no such curve, though single readings can be large; an effect the other way counts as inactive or inconclusive.

SMILES	CHX counter	FBPA Giardia inh	Shiga toxin inh	RE007 growth inh	LmPK inhibitor	Tb PYK inh
CCCOc1cccc(-c2cc(C(=O)N/N=C/c3cccnc3)c3ccccc3n2)c1	30*	.	76*	-6%	-3%	0%
C=CCC1(CC=C)CCCN1C(=O)c1cc(COc2cncc(Cl)c2)on1	36*	.	35*	.	-3%	.
CC(=O)c1ccc(Oc2cc(C)nc(N3CCOCC3)n2)cc1	13*	-15%	20	-10%	2%	3%
COC(=O)C1=C(C)NC(=O)/C1=C\c1cc(C)n(-c2ccccc2)c1C	35*	?	102*	?	0%	-6%
COc1cccc(C(=O)Nc2cccc3cccnc23)c1OC	22*	9%	.	16%	2%	0%
O=C(CCS(=O)(=O)c1ccccc1)N1CCCc2ccccc21	19*	10%	57*	-10%	2%	0%
O=C(Nc1ccncc1)Nc1ccccn1	-4	2%	60	-1%	-4%	3%
Cc1ccc(OCC(=O)OCC(=O)Nc2ccc3c(c2)OCO3)cc1C	.	.	.	-14%	.	-13%
Cc1ccc2c(CN(C)Cc3cccc(F)c3)cc(=O)oc2c1C	22*	10%	55	16%	2%	-2%
CCCC(=O)c1ccc(N2CCCCCC2)c(F)c1	40*	-3%	68*	-2%	-8%	1%
Cc1ccc(-c2cc(C(=O)N(Cc3ccccc3)Cc3ccco3)no2)cc1F	.	.	.	.	.	-8%
Cc1nc2ccc(NC(=O)c3ccccc3)cc2c(=O)n1Cc1ccc(F)cc1	.	.	.	-9%	.	2%
CC(=O)Nc1ccc(N=NC2C(=O)N(C(N)=S)N=C2C)cc1 (stereo not drawn)	21*	0%	40	5%	-3%	-4%
CCN(CC)C(=O)C1CCCN(c2ncnc3onc(C)c23)C1 (stereo not drawn)	.	.	.	.	.	-1%
CCN(C(=O)c1c(C)oc2ncn(CC(C)C)c(=O)c12)c1cccc(Cl)c1	.	.	.	.	.	0%
COc1ccc(C(=O)CSc2nccn2C)cc1	29*	?	67*	-9%	-15%	-7%
O=C(NN=C1CCCC1)c1cccc(O)c1	47*	-8%	76*	-2%	4%	4%
CC(=O)[C@H]1CC[C@H]2C3CC[C@H]4C[C@](C)(O)CC[C@]4(C)C3CC[C@]12C (stereo partly drawn)	-4	3%	-3	.	.	.
COC(=O)c1ccc(CSc2nc(-c3ccccc3)cs2)o1	22*	-1%	45	-17%	-3%	-9%
CCc1ccc(S(=O)(=O)c2cn(Cc3ccccc3)c3cc(N4CCCC4)c(F)cc3c2=O)cc1	.	.	.	.	.	-3%
CCOCCCNC(=O)C1CCN(c2nc3ccc(Cl)cc3[nH]2)CC1	.	.	.	.	.	-4%[15.4 µM]
N#Cc1ccccc1NC(=O)c1ccc2c(Cl)c3c(nc2c1)CCCC3	53*	1%	91*	-20%	4%	2%
CCOc1ncccc1C(=O)OCC(=O)Nc1ccc2c(c1)OCCO2	.	.	.	6%	.	-3%
COc1ccc(OC)c(/C=N/NC(=O)c2[nH]ncc2Br)c1	43*	-12%	72*	-8%	0%	1%
CCOC(=O)Cc1csc(NC(=O)c2ccc(NC(C)=O)cc2)n1	4	-16%	29	4%	-2%	4%
SMILES	CHX counter	FBPA Giardia inh	Shiga toxin inh	RE007 growth inh	LmPK inhibitor	Tb PYK inh
CC(C)c1ncc([N+](=O)[O-])n1C	.	.	.	.	.	-1%
CC(C)CCNC(=O)c1ccc(NC(=O)C2=CSCCO2)cc1	24*	.	59*	-8%	-6%	0%
O=C(Cc1ccccc1[N+](=O)[O-])Nc1ccc2c(c1)OCCO2	55*	0%	89*	2%	-2%	-11%
c1ccc(-c2nnc3sc(-c4ccncc4)nn23)cc1	-3	1%	-16	10%	3%	-8%
CC(=O)c1csc(COc2ccccc2)n1	17*	3%	35	9%	-17%	-5%
Cc1ccc(CNC(=O)CSc2ncc3c(n2)-c2ccc(Cl)cc2N(Cc2ccccc2)S3(=O)=O)cc1	.	.	.	.	.	-2%
COc1ccc(-c2cc3ccc(OCC(=O)NCC4CCC(C(=O)O)CC4)cc3oc2=O)cc1 (stereo not drawn)	27*	9%	29*	2%	0%	-4%
O=C(COC(=O)c1cccs1)NCc1ccco1	-2	0%	39	22%	4%	-17%
